Experiment in all cases: DAPPL (digital affinity profiling via proximity ligation, sequencing); 10 mM Tris-HCl pH 7.5, 50 mM NaCl, 1 mM DTT, 4% glycerol, room temperature, 30 min; GST-TFs on glutathione beads, 16-mer random dsDNA library, 0.1% formaldehyde crosslink after washing; high values mean tight binding
Conditions in all cases: protein: recombinant; tags: N-terminal GST; dsDNA, one strand shown

The target of one experiment is T1, ERF (Homo sapiens, UniProt P50548 1-548).
T1 sequence: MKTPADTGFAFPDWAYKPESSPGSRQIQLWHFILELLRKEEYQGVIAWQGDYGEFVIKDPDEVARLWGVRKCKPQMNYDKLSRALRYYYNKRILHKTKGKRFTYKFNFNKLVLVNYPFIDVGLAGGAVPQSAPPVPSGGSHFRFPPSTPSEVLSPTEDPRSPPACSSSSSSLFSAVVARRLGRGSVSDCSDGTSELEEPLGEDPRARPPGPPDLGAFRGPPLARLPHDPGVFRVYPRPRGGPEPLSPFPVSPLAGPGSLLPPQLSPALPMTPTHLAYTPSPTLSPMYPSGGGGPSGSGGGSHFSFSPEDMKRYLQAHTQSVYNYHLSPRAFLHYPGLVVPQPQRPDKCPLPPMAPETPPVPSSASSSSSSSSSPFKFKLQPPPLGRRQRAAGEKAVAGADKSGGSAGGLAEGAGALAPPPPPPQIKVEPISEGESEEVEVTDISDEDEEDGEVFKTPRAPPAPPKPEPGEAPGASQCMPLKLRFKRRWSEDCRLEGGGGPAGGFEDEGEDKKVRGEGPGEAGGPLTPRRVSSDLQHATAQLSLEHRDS
Put shortly:
(§1)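 Sequencing on an Illumina NextSeq500 followed washing, crosslinking with 0.1% formaldehyde, proximity ligation (BsaI/T4 ligase, 1 h, 37 °C) and PCR amplification of pools that had been incubated for 30 min at room temperature with 200 nmole of a random double-stranded 16-mer DNA library in Tris/NaCl/DTT/glycerol buffer. Each pool held DNA-barcoded human transcription factors, expressed in yeast as GST fusions and captured on glutathione beads, plus a tag-only sample. Binding signal is a hexamer's read frequency for a factor divided by its frequency in the tag-only sample.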

For a further experiment, the target named is T2, ETV3L (Homo sapiens, UniProt Q6ZN32 1-361).
T2 sequence: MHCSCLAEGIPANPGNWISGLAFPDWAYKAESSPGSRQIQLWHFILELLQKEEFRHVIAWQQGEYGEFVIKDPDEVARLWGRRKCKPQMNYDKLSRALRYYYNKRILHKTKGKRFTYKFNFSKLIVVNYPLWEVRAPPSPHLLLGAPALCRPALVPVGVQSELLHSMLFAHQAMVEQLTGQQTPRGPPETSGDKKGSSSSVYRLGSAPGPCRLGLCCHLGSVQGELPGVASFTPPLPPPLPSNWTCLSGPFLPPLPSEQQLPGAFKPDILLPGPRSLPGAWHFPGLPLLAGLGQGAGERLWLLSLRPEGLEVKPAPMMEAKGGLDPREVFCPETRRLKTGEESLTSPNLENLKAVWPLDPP
In outline:
as §1

The target of the next experiment is T3, ETS2 (Homo sapiens, UniProt P15036 1-469).
T3 sequence: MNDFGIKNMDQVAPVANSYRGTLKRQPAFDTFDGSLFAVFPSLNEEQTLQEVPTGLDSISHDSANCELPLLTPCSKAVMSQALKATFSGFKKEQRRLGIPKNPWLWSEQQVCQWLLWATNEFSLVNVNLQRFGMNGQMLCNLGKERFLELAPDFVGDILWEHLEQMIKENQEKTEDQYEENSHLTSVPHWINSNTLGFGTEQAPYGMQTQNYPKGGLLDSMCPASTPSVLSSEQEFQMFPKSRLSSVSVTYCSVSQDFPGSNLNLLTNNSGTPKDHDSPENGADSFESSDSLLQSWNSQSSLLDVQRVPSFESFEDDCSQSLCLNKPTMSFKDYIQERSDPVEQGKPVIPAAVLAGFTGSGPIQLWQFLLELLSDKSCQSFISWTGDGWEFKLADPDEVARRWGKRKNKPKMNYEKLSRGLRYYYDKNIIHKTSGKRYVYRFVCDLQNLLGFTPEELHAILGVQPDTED
In outline: as §1

The target in another experiment is T4, SPDEF (Homo sapiens, UniProt O95238 1-335).
T4 sequence: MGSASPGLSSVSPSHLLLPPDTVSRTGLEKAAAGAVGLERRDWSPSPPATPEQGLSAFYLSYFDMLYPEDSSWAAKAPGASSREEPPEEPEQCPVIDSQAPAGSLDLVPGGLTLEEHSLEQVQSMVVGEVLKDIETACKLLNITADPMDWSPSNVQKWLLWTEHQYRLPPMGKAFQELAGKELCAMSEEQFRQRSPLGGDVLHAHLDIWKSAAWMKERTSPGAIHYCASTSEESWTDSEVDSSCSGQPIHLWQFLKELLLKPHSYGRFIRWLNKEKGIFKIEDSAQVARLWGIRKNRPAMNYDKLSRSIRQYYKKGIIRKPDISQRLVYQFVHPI
Put shortly:
as §1

Another experiment concerns the target T5, ETV7 (Homo sapiens, UniProt Q9Y603 1-341).
T5 sequence: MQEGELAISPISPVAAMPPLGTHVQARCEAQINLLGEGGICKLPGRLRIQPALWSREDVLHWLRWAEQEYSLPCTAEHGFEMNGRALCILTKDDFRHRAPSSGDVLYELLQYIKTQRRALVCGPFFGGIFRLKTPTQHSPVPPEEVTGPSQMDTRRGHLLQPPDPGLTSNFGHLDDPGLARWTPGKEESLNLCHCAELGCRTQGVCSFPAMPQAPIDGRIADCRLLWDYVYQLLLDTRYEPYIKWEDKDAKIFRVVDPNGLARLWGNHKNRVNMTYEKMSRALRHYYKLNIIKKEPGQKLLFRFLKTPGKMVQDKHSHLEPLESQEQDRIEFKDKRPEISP
In outline: as §1

In the next experiment the target is T6, ELF5 (Homo sapiens, UniProt Q9UKW6-2 1-255).
T6 sequence: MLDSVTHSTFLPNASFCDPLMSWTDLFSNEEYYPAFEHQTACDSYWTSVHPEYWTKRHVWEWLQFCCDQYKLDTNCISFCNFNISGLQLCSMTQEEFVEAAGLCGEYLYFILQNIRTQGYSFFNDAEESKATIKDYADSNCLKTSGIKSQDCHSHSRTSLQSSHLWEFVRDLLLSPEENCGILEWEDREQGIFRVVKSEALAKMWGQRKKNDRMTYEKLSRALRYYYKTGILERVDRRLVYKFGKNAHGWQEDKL
In outline: as §1

The target of another experiment is T7, ETV3 (Homo sapiens, UniProt P41162-2 1-143).
T7 sequence: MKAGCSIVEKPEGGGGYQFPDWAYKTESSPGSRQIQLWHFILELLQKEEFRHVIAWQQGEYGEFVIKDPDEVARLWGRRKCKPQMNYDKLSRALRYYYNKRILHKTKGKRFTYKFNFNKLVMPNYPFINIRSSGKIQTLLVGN
In outline:
as §1

For the next experiment, the target named is ETV6 (Homo sapiens, UniProt P41212 1-452). In outline: as §1
Chain of ETV6 (P41212 whole entry): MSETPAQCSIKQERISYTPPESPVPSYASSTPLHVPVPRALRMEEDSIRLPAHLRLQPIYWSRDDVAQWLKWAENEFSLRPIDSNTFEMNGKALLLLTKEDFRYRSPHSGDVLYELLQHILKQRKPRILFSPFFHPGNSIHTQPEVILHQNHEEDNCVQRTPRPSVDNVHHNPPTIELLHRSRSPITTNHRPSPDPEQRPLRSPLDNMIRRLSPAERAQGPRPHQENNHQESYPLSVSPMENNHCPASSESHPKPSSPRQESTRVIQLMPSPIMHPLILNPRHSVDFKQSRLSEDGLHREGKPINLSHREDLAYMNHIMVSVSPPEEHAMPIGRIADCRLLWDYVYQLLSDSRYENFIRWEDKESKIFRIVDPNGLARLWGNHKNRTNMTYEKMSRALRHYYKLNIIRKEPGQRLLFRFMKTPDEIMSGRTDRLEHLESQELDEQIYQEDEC

Take TATGTA: the binding signal with ERF is 1.36 fold enrichment (6-mer frequency, TF over GST control); with ETV3L, 1.29 fold enrichment (6-mer frequency, TF over GST control); with ETS2, 1.38 fold enrichment (6-mer frequency, TF over GST control); with SPDEF, 1.35 fold enrichment (6-mer frequency, TF over GST control); with ETV7, 1.35 fold enrichment (6-mer frequency, TF over GST control); with ELF5 it was 1.26 fold enrichment (6-mer frequency, TF over GST control). The binding signal in the experiment with ETV3 is 1.25 fold enrichment (6-mer frequency, TF over GST control); with ETV6, 1.28 fold enrichment (6-mer frequency, TF over GST control).
Regarding CCCTAC, the binding signal with ERF was 1.37 fold enrichment (6-mer frequency, TF over GST control); in the experiment with ETV3L, 1.53 fold enrichment (6-mer frequency, TF over GST control); in the experiment with ETS2, 1.42 fold enrichment (6-mer frequency, TF over GST control); with SPDEF, 1.43 fold enrichment (6-mer frequency, TF over GST control); with ETV7, 1.37 fold enrichment (6-mer frequency, TF over GST control); in the experiment with ELF5, 1.61 fold enrichment (6-mer frequency, TF over GST control). The binding signal with ETV3 was 1.41 fold enrichment (6-mer frequency, TF over GST control); with ETV6, 1.6 fold enrichment (6-mer frequency, TF over GST control).
For ACCTAA, the binding signal in the experiment with ERF was 1.17 fold enrichment (6-mer frequency, TF over GST control); with ETV3L it was 1.18 fold enrichment (6-mer frequency, TF over GST control); with ETS2 it was 1.17 fold enrichment (6-mer frequency, TF over GST control); in the experiment with SPDEF it was 1.19 fold enrichment (6-mer frequency, TF over GST control); with ETV7, 1.18 fold enrichment (6-mer frequency, TF over GST control); in the experiment with ELF5, 1.14 fold enrichment (6-mer frequency, TF over GST control). Also, the binding signal is 1.03 fold enrichment (6-mer frequency, TF over GST control) in the experiment with ETV3 and 1.18 fold enrichment (6-mer frequency, TF over GST control) with ETV6.
Regarding CTGCGC, the binding signal with ERF was 1.34 fold enrichment (6-mer frequency, TF over GST control); with ETV3L, 1.33 fold enrichment (6-mer frequency, TF over GST control); with ETS2, 1.46 fold enrichment (6-mer frequency, TF over GST control); with SPDEF it was 1.12 fold enrichment (6-mer frequency, TF over GST control); with ETV7, 1.23 fold enrichment (6-mer frequency, TF over GST control); with ELF5, 1.26 fold enrichment (6-mer frequency, TF over GST control). Moreover, the binding signal with ETV3 is 1.32 fold enrichment (6-mer frequency, TF over GST control); with ETV6 it was 1.27 fold enrichment (6-mer frequency, TF over GST control).
On to TTTTAA, for which the binding signal in the experiment with ERF is 1.37 fold enrichment (6-mer frequency, TF over GST control); with ETV3L, 1.28 fold enrichment (6-mer frequency, TF over GST control); with ETS2, 1.28 fold enrichment (6-mer frequency, TF over GST control); in the experiment with SPDEF, 1.21 fold enrichment (6-mer frequency, TF over GST control); with ETV7, 1.32 fold enrichment (6-mer frequency, TF over GST control); with ELF5 it was 1.17 fold enrichment (6-mer frequency, TF over GST control). Further, the binding signal in the experiment with ETV3 is 1.23 fold enrichment (6-mer frequency, TF over GST control); in the experiment with ETV6 it was 1.27 fold enrichment (6-mer frequency, TF over GST control).
Regarding TCTGCT, the binding signal is 1.52 fold enrichment (6-mer frequency, TF over GST control) with ERF; 1.28 fold enrichment (6-mer frequency, TF over GST control) with ETV3L; 1.29 fold enrichment (6-mer frequency, TF over GST control) with ETS2; 1.21 fold enrichment (6-mer frequency, TF over GST control) in the experiment with SPDEF; 1.14 fold enrichment (6-mer frequency, TF over GST control) in the experiment with ETV7; 1.2 fold enrichment (6-mer frequency, TF over GST control) with ELF5. Further, the binding signal with ETV3 is 1.32 fold enrichment (6-mer frequency, TF over GST control); with ETV6, 1.18 fold enrichment (6-mer frequency, TF over GST control).
As to CATCTC, the binding signal with ERF is 1.25 fold enrichment (6-mer frequency, TF over GST control); with ETV3L, 1.32 fold enrichment (6-mer frequency, TF over GST control); with ETS2 it was 1.36 fold enrichment (6-mer frequency, TF over GST control); with SPDEF it was 1.24 fold enrichment (6-mer frequency, TF over GST control); with ETV7, 1.15 fold enrichment (6-mer frequency, TF over GST control); with ELF5, 1.22 fold enrichment (6-mer frequency, TF over GST control). For the same sequence, the binding signal in the experiment with ETV3 was 1.29 fold enrichment (6-mer frequency, TF over GST control); with ETV6 it was 1.26 fold enrichment (6-mer frequency, TF over GST control).
Regarding TAATAC, the binding signal with ERF is 1.14 fold enrichment (6-mer frequency, TF over GST control); in the experiment with ETV3L it was 1.1 fold enrichment (6-mer frequency, TF over GST control); with ETS2, 1.12 fold enrichment (6-mer frequency, TF over GST control); with SPDEF it was 1.12 fold enrichment (6-mer frequency, TF over GST control); in the experiment with ETV7, 1.11 fold enrichment (6-mer frequency, TF over GST control); with ELF5, 1.09 fold enrichment (6-mer frequency, TF over GST control). Further, the binding signal with ETV3 was 1.03 fold enrichment (6-mer frequency, TF over GST control); with ETV6, 1.12 fold enrichment (6-mer frequency, TF over GST control).

Values taken from publication PMC7862700, “An all-to-all approach to the identification of sequence-specific readers for epigenetic DNA modifications on cytosine”.
